# Values joined by “and” are separate entries in the source; they are usually repeats but may differ in a detail not shown here. Equal entries are not always repeated. Inconclusive results are not listed. Where a call stands in place of a potency, no number is given. A structure can be active in one record and inactive in another. Active and inactive are the calls of the source. Unless noted, calls come from the whole dose curve; as a rule, active = well fitted curve in the direction sought with a large enough effect in the repeat runs; inconclusive = weak or mixed curves; inactive = no such curve, though single readings can be large; an effect the other way counts as inactive or inconclusive.
# How the values were obtained:
# [1] = qHTS assay to test for compound auto fluorescence at 535 nm (green) in HEK293 cells (AID 720680)
# [2] = qHTS assay to test for compound auto fluorescence at 460 nm (blue) in HEK293 cell free culture (AID 720681)
# Outline: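 Blue fluorescence (Ex 405/Em 460 nm, triamterene-equivalent) was read immediately after pin transfer of compound or DMSO into medium (DMEM, 10% FBS) without cells.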
# [3] = qHTS assay to test for compound auto fluorescence at 535 nm (green) in HEK293 cell free culture (AID 720682)
# Outline: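 DMEM + 10% FBS, cell-free; cpd or DMSO pinned in; Ex485/Em535 read; output as fluorescein-equivalent signal.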
# [4] = qHTS assay to test for compound auto fluorescence at 590 nm (red) in HEK293 cell free culture (AID 720683)
# Outline: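 Red-channel autofluorescence of compounds in culture medium (DMEM, 10% FBS), no cells, measured at 540/590 nm. Rose Bengal sodium is the reference fluorophore for equivalence.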
# [5] = qHTS assay to test for compound auto fluorescence at 590 nm (red) in HepG2 cell free culture (AID 720684)
# Outline: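 Cell-free; medium MEM + 10% FBS; compound or DMSO added by pintool; read Ex 540/Em 590 nm; Rose Bengal sodium as red reference fluorophore.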
# [6] = qHTS assay to test for compound auto fluorescence at 460 nm (blue) in HepG2 cell free culture (AID 720685)
# Outline: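 Cell-free plates of MEM plus 10% FBS received 23 nL compound or DMSO vehicle; blue-channel (405/460 nm) intensity scored against triamterene as reference fluorophore.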
# [7] = qHTS assay to test for compound auto fluorescence at 535 nm (green) in HepG2 cell free culture (AID 720686)
# [8] = qHTS assay to test for compound auto fluorescence at 460 nm (blue) in HepG2 cells (AID 720687)
# Outline: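 Blue-channel autofluorescence (Ex/Em 405/460 nm, triamterene-equivalent) was measured after 1 hr compound exposure at 37 C, 5% CO2. Cells were HepG2, plated overnight at 37 C in MEM plus 10% FBS.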
# [9] = molecular target: Glucocorticoid receptor (Homo sapiens) (UniProt P04150); assay: qHTS assay to identify small molecule agonists of the glucocorticoid receptor (GR) signaling pathway (AID 720691; active = well fitted activation curve with a large enough effect in the signal ratio in the repeat runs, not every such curve was filed as active; the % refers to the signal ratio)
# Outline: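 Compounds in DMSO, alongside positive controls, were added to GR-bla HeLa reporter cells and incubated 18 h at 37 C; GRE-driven beta-lactamase was detected by fluorescence after 2 h with FRET substrate at room temperature.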
# [10] = molecular target: Glucocorticoid receptor (Homo sapiens) (UniProt P04150); assay: qHTS assay to identify small molecule antagonists of the glucocorticoid receptor (GR) signaling pathway (AID 720692; active = well fitted inhibition curve with a large enough effect in the signal ratio in the repeat runs, not every such curve was filed as active; the % refers to the signal ratio)
# Outline: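 In a 1536-well cell format, compounds were added 4 h after seeding GR-bla HeLa cells, together with dexamethasone at 5 nM final; reporter activity was measured by FRET-substrate fluorescence following 18 h at 37 C.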
# [11] = qHTS assay to identify small molecule antagonists of the glucocorticoid receptor (GR) signaling pathway - cell viability counter screen (AID 720693); note: nearly all actives have a fitted effect of over 55% in size
# [12] = qHTS assay for identifying genotoxic compounds that show differential cytotoxicity against isogenic chicken DT40 cell lines with known DNA damage response pathways - wild type cell line (AID 743012); note: nearly all actives have a fitted effect of over 60% in size
# Outline: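 Viability of DNA repair-proficient chicken DT40 cells was assessed by CellTiter-Glo luminescence following 40 h compound exposure at 37 C/5% CO2.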
# [13] = qHTS assay for identifying genotoxic compounds that show differential cytotoxicity against isogenic chicken DT40 cell lines with known DNA damage response pathways - Rev3 mutant cell line (AID 743014); note: nearly all actives have a fitted effect of over 55% in size; note: potency is the fitted concentration of half-maximal effect
# [14] = qHTS assay to identify small molecule antagonists of the androgen receptor (AR) signaling pathway - cell viability counter screen (AID 743033; note: nearly all actives have a fitted effect of over 45% in size)
# [15] = molecular target: Androgen receptor (Homo sapiens) (UniProt P10275); assay: qHTS assay to identify small molecule antagonists of the androgen receptor (AR) signaling pathway (AID 743035; active = well fitted inhibition curve with a large enough effect in the signal ratio in the repeat runs, not every such curve was filed as active; the % refers to the signal ratio)
# Outline: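 Reporter HEK293 cells were exposed to compounds and R1881 overnight (16 h, 37C); beta-lactamase activity was then quantified by FRET fluorescence.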
# [16] = molecular target: Androgen receptor (Homo sapiens) (UniProt P10275); assay: qHTS assay to identify small molecule agonists of the androgen receptor (AR) signaling pathway (AID 743036; active = well fitted activation curve with a large enough effect in the signal ratio in the repeat runs, with a control signal flat, not every such curve was filed as active; the % refers to the signal ratio)
# Outline: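 Screening used 2,000 AR-bla HEK293 cells per well, treated 16 h at 37C with test compounds in DMSO alongside positive and DMSO-only controls; beta-lactamase activity was then read by LiveBLAzer B/G FRET fluorescence after 2 h at room temperature.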
# [17] = molecular target: Androgen receptor (Homo sapiens) (UniProt P10275); assay: qHTS assay to identify small molecule agonists of the androgen receptor (AR) signaling pathway using the MDA cell line (AID 743040; note: nearly all actives have a fitted effect of over 20% in size)
# Outline: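 Luciferase agonist assay: 16 h compound exposure at 37C without CO2 in MDA-kb2 AR-luc cells, whose MMTV promoter responds to both AR and GR. Luminescence measured after 30 min room-temperature incubation with ONE-Glo.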
# [18] = qHTS assay to identify small molecule antagonists of the androgen receptor (AR) signaling pathway using the MDA cell line - cell viability counter screen (AID 743041; note: nearly all actives have a fitted effect of over 45% in size)
# Outline: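 Viability read by CellTiter-Fluor fluorescence in the same wells as the antagonist screen, added after 15.5 h of a 16 h, 37C exposure. Human breast carcinoma MDA-kb2 AR-luc cells, compounds co-dosed with agonist R1881.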
# [19] = qHTS assay for identifying genotoxic compounds that show differential cytotoxicity against isogenic chicken DT40 cell lines with known DNA damage response pathways - Rad54/Ku70 mutant cell line (AID 743015); note: nearly all actives have a fitted effect of over 60% in size; note: potency is the fitted concentration of half-maximal effect
# [20] = molecular target: Androgen receptor (Homo sapiens) (UniProt P10275); assay: qHTS assay to identify small molecule antagonists of the androgen receptor (AR) signaling pathway using the MDA cell line (AID 743042; note: nearly all actives have a fitted effect of over 55% in size)
# Outline: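 Antagonist mode: compounds plus R1881 agonist added to MDA-kb2 AR-luc cells, incubated 16 h at 37C. Luciferase reporter luminescence quantified, with multiplexed CellTiter-Fluor readout for cell viability.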
# Androgen receptor (Homo sapiens), sequence (P10275 whole entry, looked up): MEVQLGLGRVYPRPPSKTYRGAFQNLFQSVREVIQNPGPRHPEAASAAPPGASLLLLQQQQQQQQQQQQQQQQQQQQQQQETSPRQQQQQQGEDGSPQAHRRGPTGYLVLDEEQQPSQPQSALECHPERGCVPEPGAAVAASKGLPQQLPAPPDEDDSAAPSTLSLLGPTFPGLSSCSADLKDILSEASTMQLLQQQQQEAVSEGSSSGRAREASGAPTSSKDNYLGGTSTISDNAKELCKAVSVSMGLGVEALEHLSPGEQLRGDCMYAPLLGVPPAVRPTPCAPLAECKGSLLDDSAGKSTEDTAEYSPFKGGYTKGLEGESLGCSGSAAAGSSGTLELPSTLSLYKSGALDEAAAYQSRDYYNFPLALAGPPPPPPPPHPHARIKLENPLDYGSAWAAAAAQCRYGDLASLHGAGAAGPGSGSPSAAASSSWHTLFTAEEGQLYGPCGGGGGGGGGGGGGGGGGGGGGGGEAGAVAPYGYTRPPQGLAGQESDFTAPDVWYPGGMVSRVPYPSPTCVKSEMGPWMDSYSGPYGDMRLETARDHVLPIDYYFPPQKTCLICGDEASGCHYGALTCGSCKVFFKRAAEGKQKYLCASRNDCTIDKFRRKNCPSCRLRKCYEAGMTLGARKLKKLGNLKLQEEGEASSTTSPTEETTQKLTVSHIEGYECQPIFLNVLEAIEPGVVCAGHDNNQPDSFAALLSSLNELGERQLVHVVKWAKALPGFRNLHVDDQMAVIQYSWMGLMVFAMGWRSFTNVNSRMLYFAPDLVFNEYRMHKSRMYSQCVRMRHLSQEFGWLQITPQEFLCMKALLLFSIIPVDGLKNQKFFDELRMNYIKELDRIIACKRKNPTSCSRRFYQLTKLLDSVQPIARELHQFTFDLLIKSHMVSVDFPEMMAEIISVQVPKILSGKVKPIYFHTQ
# Glucocorticoid receptor (Homo sapiens), sequence (P04150 whole entry, looked up): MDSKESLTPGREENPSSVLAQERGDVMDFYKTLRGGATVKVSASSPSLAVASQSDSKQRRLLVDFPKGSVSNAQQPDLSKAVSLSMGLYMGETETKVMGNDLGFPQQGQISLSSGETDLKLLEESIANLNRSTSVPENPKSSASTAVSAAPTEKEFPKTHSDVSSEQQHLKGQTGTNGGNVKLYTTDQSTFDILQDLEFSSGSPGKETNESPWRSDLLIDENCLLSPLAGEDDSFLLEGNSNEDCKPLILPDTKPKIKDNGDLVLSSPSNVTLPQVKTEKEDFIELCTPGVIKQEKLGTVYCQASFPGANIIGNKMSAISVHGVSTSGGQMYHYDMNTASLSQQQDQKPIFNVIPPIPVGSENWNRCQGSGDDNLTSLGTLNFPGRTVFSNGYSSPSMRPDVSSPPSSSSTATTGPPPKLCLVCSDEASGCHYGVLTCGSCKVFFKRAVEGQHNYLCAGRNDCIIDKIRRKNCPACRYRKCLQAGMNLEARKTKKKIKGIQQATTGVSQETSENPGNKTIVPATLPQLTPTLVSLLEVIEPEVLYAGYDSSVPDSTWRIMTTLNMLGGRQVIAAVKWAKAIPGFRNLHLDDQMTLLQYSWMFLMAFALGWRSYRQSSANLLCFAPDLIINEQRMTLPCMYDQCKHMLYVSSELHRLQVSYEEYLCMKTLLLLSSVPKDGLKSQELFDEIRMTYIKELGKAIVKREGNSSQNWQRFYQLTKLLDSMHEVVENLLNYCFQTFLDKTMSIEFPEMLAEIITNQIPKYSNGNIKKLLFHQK
SMILES,Potency [1],Potency [2],Potency [3],Potency [4],Potency [5],Potency [6],Potency [7],Potency [8],Potency [9],Potency [10],Potency [11],Potency [12],Potency [13],Potency [14],Potency [15],outcome [16],Potency [17],Potency [18],Potency [19],Potency [20]
c1ccc2c(c1)ccc1ncccc12,inactive,inactive,inactive,inactive,inactive,inactive,inactive,inactive,inactive,inactive,inactive,inactive,inactive,inactive,inactive,inactive,inactive,inactive,–,–
FC(F)(F)C(Cl)Br (centres undefined),inactive,inactive,inactive,–,inactive,inactive,inactive,–,inactive,inactive,inactive,–,inactive,inactive,–,–,–,inactive,inactive,–
Cc1ccc(S(=O)(=O)O)cc1C,inactive,–,inactive,inactive,inactive,inactive,inactive,inactive,inactive,inactive,inactive,inactive,inactive,inactive,–,–,–,inactive,inactive,–
COC(=O)C(C)Oc1ccc(Oc2ncc(C(F)(F)F)cc2Cl)cc1 (centres undefined),inactive,inactive,inactive,inactive,inactive,inactive,inactive,–,–,–,inactive,–,54.5 µM (active),inactive,–,–,–,inactive,–,–
CC[C@]12CCCN3CCc4c(n(c5ccccc45)[C@@](O)(C(=O)OC)C1)[C@@H]32,inactive,inactive,inactive,–,inactive,inactive,inactive,inactive,inactive,inactive,inactive,inactive,inactive,inactive,inactive,inactive,inactive,inactive,inactive,inactive
Cc1ccc(C(C)(C)C)c(O)c1,inactive,inactive,inactive,–,inactive,inactive,inactive,inactive,–,–,inactive,–,inactive and 48.6 µM (active),–,–,–,–,inactive,inactive and 43.3 µM (active),–
Clc1ccc(Sc2cc(Cl)c(Cl)cc2Cl)cc1,inactive,inactive,inactive,–,inactive,inactive,inactive,–,inactive,inactive,inactive,inactive,inactive,inactive,–,–,–,inactive,–,–
OCCNCCO,inactive,inactive,inactive,–,inactive,inactive,inactive,–,inactive,inactive,inactive,inactive,inactive,inactive,–,–,–,inactive,inactive,–
